Compound activity (PubChem BioAssay)
The full list was thinned out, with hits kept by preference.
Giardia FBPA inh-1 = Giardia lamblia aldolase inhibition | purified Giardia FBPA | Potency, µM (series often up to 59.6 µM), for the others: top-dose activity, negative = inhibition, hits mostly inhibitors | 290,000 compounds, 0.71% hits | AID 2451; note: potency is the fitted concentration of half-maximal effect; % is set by controls: 0 for no effect and ±100 for the full control effect; nearly all actives have a fitted effect of over 55% in size
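Giardia FBPA (40 nM reagent) was preincubated 10 min at RT with compound (up to 57.5 uM final), then substrate plus GAPDH/TPI/NAD/arsenate coupling system with diaphorase/resazurin was added; resorufin fluorescence (525/598 nm) was read after 20 min.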
Cycloheximide cs = counter-screen for Shiga toxin inhibitors: cycloheximide protein synthesis inhibition. cell reporter, cycloheximide protein synthesis inhibition counterscreen. max response, %. 300,000 compounds, 12% hits. AID 2314; in the data active = max response mostly above about 13%, no sharp cut-off; inactive = mostly below about 14%; note: read at 38.3 µM for the half of the compounds with a filed dose; 0% is about no effect
RE007 growth inh = less growth of the S. pombe RE007 Vpr strain | S. pombe RE007 Vpr strain, BacTiter-Glo ATP luminescence, 24 h | Potency, µM (titrated, usually from 92.2 µM), inactives show top-dose activity change, negative = less growth, usual class: inhibitors | 360,000 compounds, 0.21% hits; active = well fitted falling curve with a large enough effect; inconclusive = small, poorly fitted or top-dose-only effect; inactive = no such curve, though single readings can be large or run the other way; note: potency is the fitted concentration of half-maximal effect; % is set by controls: 0 for no effect and ±100 for the full control effect; nearly all actives have a fitted effect of over 50% in size
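Fission yeast RE007 carrying one integrated HIV-1 vpr copy, seeded at OD 0.01 in PMG+AL medium with 23 nL pinned compound. Grown 24 h at 30 degrees; viability read by BacTiter-Glo luminescence after 5 min.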
Tb PYK inh = T. brucei pyruvate kinase inhibition; 410,000 compounds, 0.12% hits; AID 624173; TbPYK enzyme, Kinase-Glo Plus ATP luminescence, 45 min; Potency, µM (series often up to 76.8 µM), for inactives: at the top dose activity, negative = inhibition, actives largely listed as inhibitors; note: potency is the fitted concentration of half-maximal effect; % is set by controls: 0 for no effect and ±100 for the full control effect; nearly all actives have a fitted effect of over 50% in size
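TbPYK + substrate in 50 mM TEA pH 7.2, 100 mM KCl, 10 mM MgCl2, 0.05% BSA, 0.01% Tween-20; cpd pinned; ADP 130 uM final; 45 min RT; Kinase-Glo Plus 10 min; luminescence endpoint.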
Shiga inhibitor = blocks Shiga toxin action in Vero cells | inhibition, % at 38.7 µM | AID 2315 | 290,000 compounds, 9.2% hits | Vero cells, Shiga toxin protein synthesis inhibition reporter; in the data active = inhibition mostly above about 28%, no sharp cut-off; inactive = mostly below about 43%; note: 0% is about no effect
LmPK inhibitor = inhibitors of Leishmania mexicana pyruvate kinase; Q27686; purified LmPK, Kinase-Glo ATP luminescence, 1 h; Potency, µM (highest dose often 57.5 µM), inactives show top-dose activity change, negative = inhibition, usual class: inhibitors; 290,000 compounds, 0.37% hits; AID 1721; note: potency is the fitted concentration of half-maximal effect; % is set by controls: 0 for no effect and ±100 for the full control effect
Target sequence (Q27686 whole entry, looked up): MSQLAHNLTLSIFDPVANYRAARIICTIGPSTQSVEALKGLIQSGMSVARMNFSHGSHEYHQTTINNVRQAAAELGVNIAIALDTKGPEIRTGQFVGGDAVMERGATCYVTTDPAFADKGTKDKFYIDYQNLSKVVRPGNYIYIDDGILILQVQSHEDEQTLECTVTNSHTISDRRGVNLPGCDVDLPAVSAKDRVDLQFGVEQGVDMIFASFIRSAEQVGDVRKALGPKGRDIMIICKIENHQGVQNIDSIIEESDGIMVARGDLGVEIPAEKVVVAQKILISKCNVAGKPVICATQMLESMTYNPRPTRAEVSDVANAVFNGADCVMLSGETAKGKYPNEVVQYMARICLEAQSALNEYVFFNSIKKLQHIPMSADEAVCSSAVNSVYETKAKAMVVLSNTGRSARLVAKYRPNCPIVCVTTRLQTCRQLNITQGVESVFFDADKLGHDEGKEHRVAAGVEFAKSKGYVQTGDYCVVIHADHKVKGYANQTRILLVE
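Purified LmPK (0.1 nM) with 0.5 mM PEP and 0.1 mM ADP in imidazole buffer pH 7.2 with MgCl2/KCl, 1 h at room temperature. ATP formed was read by luciferase luminescence and normalized to no-enzyme and uninhibited controls.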
Giardia growth = inhibitors of Giardia lamblia growth. shares compounds with Giardia FBPA inh-1. Giardia lamblia trophozoite growth inhibition. Potency, µM (titrated, usually from 57.5 µM), for the others: top-dose activity change, negative = inhibition, actives largely listed as inhibitors. AID 2785. 1,500 compounds, 5% hits;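 note: potency is the fitted concentration of half-maximal effect; trophozoites exposed to compound for 48 h at 37 °C; % is set by controls: 0 for no effect and ±100 for the full control effect; nearly all actives have a fitted effect of over 70% in size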
Mammal cell tox = toxic to mammalian cells in Giardia aldolase counter-screen; shares compounds with Giardia FBPA inh-1; mammalian cell viability counter-screen, qHTS; Potency, µM (top dose mostly 57.5 µM), inactives show at the top dose viability change, negative = toxicity, actives largely listed as inhibitors; 1,500 compounds, 4% hits; AID 2786;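 note: Chinese hamster ovary cells used as mammalian cytotoxicity surrogate; viability measured as cellular ATP by luminescence; potency is the fitted concentration of half-maximal effect; compound exposure lasted 48 h before reading; % is set by controls: 0 for no effect and ±100 for the full control effect; nearly all actives have a fitted effect of over 60% in size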
Giardia FBPA inh-2 = confirmation of Giardia fructose-bisphosphate aldolase inhibitors; purified Giardia aldolase enzyme activity, qHTS; 1,500 compounds, 5% hits; Potency, µM (top dose mostly 57.5 µM), inactives show at the highest dose activity change, negative = inhibition, usual class: inhibitors; shares compounds with Giardia FBPA inh-1; note: potency is the fitted concentration of half-maximal effect; % is set by controls: 0 for no effect and ±100 for the full control effect; nearly all actives have a fitted effect of over 45% in size
Rabbit aldolase = rabbit FBP aldolase inhibition by Giardia aldolase hits; shares compounds with Giardia FBPA inh-1; 1,500 compounds, 4% hits; Potency, µM (top dose mostly 57.5 µM), for inactives: top-dose activity, negative = inhibition, most hits filed as inhibitors; Rabbit muscle FBPA enzyme inhibition, selectivity counter-screen; note: potency is the fitted concentration of half-maximal effect; % is set by controls: 0 for no effect and ±100 for the full control effect; nearly all actives have a fitted effect of over 60% in size
GAPDH counter = GAPDH inhibition flagged for Giardia aldolase hits | shares compounds with Giardia FBPA inh-1 | GAPDH coupling enzyme counterscreen, biochemical, qHTS | Potency, µM (top dose mostly 57.5 µM), for inactives: top-dose activity change, negative = inhibition, hits mostly inhibitors | 1,500 compounds, 6% hits | AID 2795; note: potency is the fitted concentration of half-maximal effect; % is set by controls: 0 for no effect and ±100 for the full control effect; nearly all actives have a fitted effect of over 55% in size
* marks the source's active call; other numbers are inactive results; u = inconclusive; x = no result given; [ ] = remark or other dose. Unless noted, calls come from the whole dose curve; as a rule, active = well fitted curve in the direction sought with a large enough effect; inconclusive = small, poorly fitted or top-dose-only effect, or another doubt; inactive = no such curve, though single readings can be large; an effect the other way counts as inactive or inconclusive.

SMILES | Giardia FBPA inh-1 | Cycloheximide cs | RE007 growth inh | Tb PYK inh | Shiga inhibitor | LmPK inhibitor | Giardia growth | Mammal cell tox | Giardia FBPA inh-2 | Rabbit aldolase | GAPDH counter
Cn1c(=O)[nH]c(=O)c2c1[nH]c(=S)n2CCCc1ccccc1 | 3.5µM* | -1 | 8% | u | -3 | -23% | -10%[38.3 µM] | -3% | -12% | 35µM* | -1%
CC1Cc2cc(S(=O)(=O)CCC(=O)Nc3ccc(F)cc3Cl)ccc2N1C(=O)C1CC1 (stereo unspecified) | x | x | x | 1% | x | x | x | x | x | x | x
COc1ccc(CCC(=O)OC(C)C(=O)c2ccc(C)cc2)cc1 (stereo unspecified) | -3% | -4 | 8% | 1% | -10 | -1% | x | x | x | x | x
COc1ccc(CC(=O)NCc2cccs2)cc1 | 0% | 6 | 7% | 0% | 16 | -7% | x | x | x | x | x
O=C(O)c1ccccc1CSc1nnc2c(n1)[nH]c1ccccc12 | 9% | -3 | u | u | 17 | -23% | x | x | x | x | x
O=C(O)CN1C(=O)CN=C(c2ccccn2)c2cc(Cl)ccc21 | 20µM* | 18 | 1% | 2% | 14 | -4% | -15% | -3% | 0% | 7% | 8%
O=C(N/N=C/c1ccccn1)c1ccc2nc[nH]c2c1 | 16µM* | -2 | -11% | -3% | -5 | 0% | 8%[10.4 µM] | 5% | 5% | 4% | -8%
Cc1nc(NC(=S)NC(=O)c2ccccc2)sc1C | 11µM* | 39* | -4% | 2% | 69* | -11% | u | u | -2% | 4% | 8%
